Here are results for nine compounds from PubChem BioAssay.

One may read the viability as a read-out of living cells in per cent, often relative to untreated cells. As a reminder, the inhibition is the drop in the measured response relative to a control, in per cent.

Records with an inconclusive call do not appear. Calls of active or inactive are those of the source.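 How the source made its calls, unless noted: active means viability increase at or above a cutoff of the median across tested compounds plus 3 SD (cut at about 8.5% in these data, passing the limit was not always enough); inconclusive means some gains above the cutoff, reason not given; inactive means the rest.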

Test [1] can be described thus: reducers of endogenous Her2 protein level, primary screen, SKBR3 breast tumor cells, AlphaScreen, ATP viability (AID 461;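 active means Her2 level under about 52% in both replicate screens, with viability over 70% of control, limit read from the data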;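 on Her2 level: lower value means less Her2 protein in the cells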;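 on viability: percent of carrier control wells set as 100% viability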). Conditions: 18-24 h, measured here: SKBR3 viability, ATP luminescence, at 10 µM. (In general: In Alpha technology, singlet oxygen from a donor bead excites a nearby acceptor bead.)
The target of test [2] is Receptor tyrosine-protein kinase erbB-2 (Homo sapiens) (UniProt P04626). The description is as above. The settings on record: 18-24 h, at 10 µM, stronger effect = lower value.
A short description of test [3]: SK-BR-3 cell growth inhibitors, pilot screen, 24 h, human (AID 572;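 active means viability at or below 10% of carrier control in both of two separate runs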;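 further: compound exposure lasted between 18 and 24 h rather than exactly 24 h; 100% = carrier-treated control wells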). The settings on record: SK-BR-3 viability, CellTiter-Glo luminescence, at 10 µM, stronger effect = lower value. (In ATP-based viability assays light output follows the ATP content of the culture.)
Test [4] can be described thus: HUVEC growth inhibition – cell-based, human, primary screen (AID 575;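 active means viability at or below 30% in both replicate assays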;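 further: 100% = median of untreated cell wells with 0.1% DMSO on each plate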). Conditions: HUVEC proliferation, CellTiter-Glo luminescence, 72 h; at 10 µM; stronger effect = lower value.
A short description of test [5]: growth inhibitors of H69AR lung tumor, primary screen, human, duplicate replicates (AID 580;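 active means viability at or under a set limit in both replicates, limit being median viability minus 3 SD, cut at about 48% in these data, passing the limit was not always enough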;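 further: 100% = mean luminescence of untreated wells and 0% = no signal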). The settings on record: H69AR lung tumor cells viability, ATP luminescence, 72 h; at 10 µM; stronger effect = lower value.
Test [6] in a line: reversal of MRP1-mediated doxorubicin resistance, pilot screen, H69AR cells, doxorubicin co-treatment (AID 601;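 active means viability loss from added drug above about 55%, and viability with drug at most 40%, in both replicates, limit read from the data, passing the limit was not always enough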). Conditions: CellTiter-Glo, 72 h, at 10 µM; for differential viability (reversal): stronger effect = higher value.
A short description of test [7]: 384-well plate pilot, post-Golgi transport modulator project, inhibition of yeast transport mutant growth (AID 636; in the data active means inhibition above about 31%). The settings on record: absorbance 615 nm, about 18 h, stronger effect = higher value.
Test [8] is described as follows: growth suppression of yeast trafficking mutant, preliminary HTS, modulators of trafficking downstream of Golgi apparatus project, 1536-format plate, OD 615 nm (AID 637; in the data active means inhibition above about 30%). The settings on record: yeast transport mutant growth, absorbance 615 nm, 18 h; stronger effect = higher value.
Test [9] can be described thus: OD615 S. cerevisiae growth inhibition, permissive medium, pilot counter-assay, permissive growth control for S. cerevisiae lifespan shortening project (AID 705;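 active means growth inhibition above 25% in both replicates, a cutoff set 3 SD above the mean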). Conditions: OD615, 24 h, at 10 µM, stronger effect = higher value.
A short description of test [10]: Restrictive medium S. cerevisiae growth inhibition, OD615, pilot screen of yeast lifespan reduction project, restrictive growth control (AID 706;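 active means growth inhibition above a set limit, 3 SD over mean compound inhibition, in both replicates, cut at about 43% in these data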;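 further: modified DeaD lifespan yeast strain shifted to restrictive glucose medium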). The settings on record: OD615, 48 h, at 10 µM, stronger effect = higher value.
Test [11] can be described thus: viability gain of MRP-1-high H69AR cells under doxorubicin, pilot screen, MRP-1 activator project, CellTiter-Glo, duplicate (AID 807).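 Further: compound pretreatment 18-22 h then 72 h combined with doxorubicin; 0% = doxorubicin alone and 100% = vehicle without doxorubicin.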 Conditions: H69AR viability with doxorubicin, CellTiter-Glo luminescence; at 10 µM; stronger effect = higher value.
A short description of test [12]: growth suppression of beta-catenin knockout HCT116, pilot screen, human colon tumor cells (AID 823;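 active means cell viability at or below a set limit in both duplicate runs, the limit being the all-compound median minus 4 SD, cut at about 23% in these data, passing the limit was not always enough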;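 further: 0% = wells killed by 20 µM Hyamine and 100% = untreated DMSO cell wells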). The settings on record: CellTiter-Glo, 60 h, at 10 µM, stronger effect = lower value.
Test [13] is described as follows: growth suppression of PTEN-deleted HCT116, pilot screen, cell-based, HCT116 clonal line, CellTiter-Glo (AID 824;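 active means viability at or below 27.92% in each of two runs, the all-compound median minus 4 SD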;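 further: 0% = 20 µM Hyamine control and 100% = vehicle cell control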). The settings on record: 60 h, at 10 µM, stronger effect = lower value.
Test [14] is described as follows: inhibitors of the yeast RAM network, pilot screen, dse1pr::URA3 reporter, 5-FOA selection (AID 869;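 active means inhibition over a set limit, the all-compound mean plus 3 SD, in both replicate runs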;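 further: 0% = DMSO wells with no growth and 100% = 10 µM 1-NA-PP1 with full growth; RAM network block rescues cells from 5-FOA so hits raise OD615 growth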). Conditions: S. cerevisiae dse1pr::URA3 5-FOA growth, OD615, 2 d; at 10 µM; stronger effect = higher value; strain carries analog-sensitive mutant Cbk1 kinase.
The nature of test [15]: RAM signaling pathway blockade in yeast – S. cerevisiae, Pdr1DBD-CYC8 efflux-inhibited sensitized strain, primary screen (AID 1298;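 active means RAM network inhibition above 8.4% in each of two replicates, 3 SD over the compound average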;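 further: 0% = DMSO untreated cells without growth and 100% = 10 µM 1-NA-PP1 full growth; higher means more yeast growth rescued from 5-FOA killing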). Conditions: S. cerevisiae cbk1-as DSE1-URA3 strain, 5-FOA growth OD615, 2 d; at 50 µM; stronger effect = higher value.
[16] abbreviates: H69AR cells + 2 uM doxorubicin, measured here: viability with 2 uM doxorubicin, stronger effect = lower value.
Where [17] appears, read: H69AR cells, compound alone cytotoxicity.

Chain of Receptor tyrosine-protein kinase erbB-2 (Homo sapiens) (P04626 whole entry, looked up): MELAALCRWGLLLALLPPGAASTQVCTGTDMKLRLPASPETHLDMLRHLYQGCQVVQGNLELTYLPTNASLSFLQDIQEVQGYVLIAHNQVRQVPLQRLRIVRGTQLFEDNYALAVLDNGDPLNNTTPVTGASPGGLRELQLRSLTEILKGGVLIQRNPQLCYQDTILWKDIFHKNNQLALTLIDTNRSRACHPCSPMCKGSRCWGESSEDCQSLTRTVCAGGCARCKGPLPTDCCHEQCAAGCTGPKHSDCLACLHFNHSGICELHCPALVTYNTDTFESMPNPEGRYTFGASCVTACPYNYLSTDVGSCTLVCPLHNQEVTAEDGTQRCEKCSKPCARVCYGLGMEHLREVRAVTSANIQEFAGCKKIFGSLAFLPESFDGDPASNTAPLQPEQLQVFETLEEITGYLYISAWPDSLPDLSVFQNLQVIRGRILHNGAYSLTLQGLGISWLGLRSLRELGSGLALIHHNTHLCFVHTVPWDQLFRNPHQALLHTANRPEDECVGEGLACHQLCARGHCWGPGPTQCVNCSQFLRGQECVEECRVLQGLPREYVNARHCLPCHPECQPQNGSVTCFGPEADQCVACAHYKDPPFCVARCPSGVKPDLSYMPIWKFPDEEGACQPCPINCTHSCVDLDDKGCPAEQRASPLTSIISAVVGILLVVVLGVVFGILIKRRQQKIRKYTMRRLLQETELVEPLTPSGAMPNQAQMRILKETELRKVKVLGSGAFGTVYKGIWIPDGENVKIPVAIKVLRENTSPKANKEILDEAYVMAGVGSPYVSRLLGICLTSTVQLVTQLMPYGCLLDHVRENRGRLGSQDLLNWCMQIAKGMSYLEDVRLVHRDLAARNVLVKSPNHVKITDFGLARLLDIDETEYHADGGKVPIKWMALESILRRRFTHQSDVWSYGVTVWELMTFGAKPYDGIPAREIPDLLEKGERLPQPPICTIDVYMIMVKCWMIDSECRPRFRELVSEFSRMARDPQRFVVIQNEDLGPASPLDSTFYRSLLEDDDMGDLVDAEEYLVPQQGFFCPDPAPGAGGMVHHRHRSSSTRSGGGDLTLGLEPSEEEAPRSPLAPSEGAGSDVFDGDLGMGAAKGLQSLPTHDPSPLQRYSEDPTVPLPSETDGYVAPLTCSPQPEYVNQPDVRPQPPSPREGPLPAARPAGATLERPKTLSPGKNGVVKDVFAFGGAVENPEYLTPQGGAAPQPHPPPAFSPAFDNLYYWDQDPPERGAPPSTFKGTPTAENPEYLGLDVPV

For the compound `O=C1c2ccccc2C(Nc2ccc3c(c2)OCO3)N1Cc1ccc2c(c1)OCO2` (stereo not drawn), the viability in test [1] was 86%; in test [3], 86% (inactive); in [4], 50% (inactive); in test [5], 83.4% (inactive); in [6] (setting [16]), 87.1%; in test [6] (setting [17]) it was 83.4%. In addition, the viability in test [12] was 76.8% (inactive); in [13], 70.1% (inactive). The Her2 level in test [2] was 81.5% (inactive). In test [6] (H69AR cells + 2 uM doxorubicin), the differential viability (reversal) is -3.75% (inactive). For the same compound, the inhibition is -0.27% (inactive) in test [7], 1.83% (inactive) in [8] and 1.67% (inactive) in test [14]. Also, the growth inhibition in [9] was -0.885% (inactive); in test [10] it was -1.48% (inactive). For the same compound, the viability increase in [11] was -0.78% (inactive). Also, the RAM network inhibition in [15] was 4.17% (inactive).

For `COc1cccc(C2=NOC(C(=O)Nc3cc(C)nn3-c3ccccc3)C2)c1OC` (stereo not drawn), the viability was 93% in test [1]; 93% (inactive) in test [3]; 68.7% (inactive) in [4]; 28.6% (active) in test [5]; 72.5% in test [6] (setting [16]); 28.6% in test [6] (setting [17]). Besides, the viability in test [12] is 68.3% (inactive); in test [13] it was 60.2% (inactive). For the same compound, the Her2 level in test [2] was 91% (inactive). Moreover, the differential viability (reversal) in [6] (H69AR cells + 2 uM doxorubicin) was -43.9% (inactive). Further, the inhibition in [7] was 2.31% (inactive); in [8] it was -1.83% (inactive); in test [14] it was 2.12% (inactive). The growth inhibition in test [9] was 1.31% (inactive); in test [10], 12% (inactive). In addition, the viability increase in test [11] is -5.04% (inactive). For the same compound, the RAM network inhibition in test [15] is -0.06% (inactive).

Turning to `Cc1ccc(C)c2[nH]c(=O)c(CCNC(=O)c3ccc(S(=O)(=O)N(C)C)cc3)cc12`, the viability in [1] is 121%; in test [3], 121% (inactive); in [4], 88.1% (inactive); in test [5], 82.3% (inactive); in [6] (setting [16]) it was 83.9%; in [6] (setting [17]), 82.3%. Moreover, the values for the viability in test [12] and in test [13] were 93.2% (inactive) and 81.5% (inactive), respectively. Moreover, the Her2 level in test [2] was 114% (inactive). The differential viability (reversal) in test [6] (H69AR cells + 2 uM doxorubicin) is -1.57% (inactive). The inhibition is -4.13% (inactive) in test [7], -4% (inactive) in test [8] and 2.99% (inactive) in [14]. Moreover, the figures for the growth inhibition in test [9] and in test [10] were -2.9% (inactive) and -22.2% (inactive), respectively. Also, the viability increase in test [11] was -4.33% (inactive). Further, the RAM network inhibition in [15] is 3.23% (inactive).

Regarding `O=C(CN1C(=O)c2ccccc2S1(=O)=O)NCc1ccccc1Cl`, the viability is 90.5% in test [1]; 90.5% (inactive) in test [3]; 99% (inactive) in test [4]; 89.3% (inactive) in test [5]; 82.9% in [6] (setting [16]); 89.3% in test [6] (setting [17]). In addition, the figures for the viability in test [12] and in test [13] were 102% (inactive) and 100% (inactive), respectively. The Her2 level in test [2] is 108% (inactive). Moreover, the differential viability (reversal) in test [6] (H69AR cells + 2 uM doxorubicin) was 6.38% (inactive). Moreover, the inhibition is -2.05% (inactive) in test [7], -2.17% (inactive) in test [8] and 0.125% (inactive) in test [14]. Further, the growth inhibition is -8.21% (inactive) in test [9] and -12.6% (inactive) in test [10]. The viability increase in test [11] is -0.47% (inactive). For the same compound, the RAM network inhibition in [15] is 4.41% (inactive).

On to `CCC(CC)C(=O)NCCc1cc2ccc(C)cc2[nH]c1=O`, for which the viability is 99% in test [1]; 99% (inactive) in test [3]; 85.2% (inactive) in [4]; 87.6% (inactive) in test [5]; 92.9% in test [6] (setting [16]); 87.6% in test [6] (setting [17]). Besides, the viability in test [12] was 102% (inactive); in [13], 97.4% (inactive). Further, the Her2 level in test [2] was 95% (inactive). For the same compound, the differential viability (reversal) in [6] (H69AR cells + 2 uM doxorubicin) is -5.36% (inactive). Besides, the inhibition in test [7] is -4.8% (inactive); in test [8], 4.67% (inactive); in test [14] it was 0.02% (inactive). In addition, the growth inhibition in [9] was 1.09% (inactive); in test [10], 0.345% (inactive). Further, in test [11], the viability increase was -2.76% (inactive). In addition, in test [15], the RAM network inhibition was 4.75% (inactive).

Take `CCOc1ccc(NC(=O)CSc2nnc(COc3c(C)cccc3C)o2)cc1`: the viability in test [1] is 95%; in test [3] it was 95% (inactive); in test [4], 86.7% (inactive); in test [5], 80.6% (inactive); in [6] (setting [16]), 86.3%; in [6] (setting [17]), 80.6%. Moreover, the viability is 98.9% (inactive) in test [12] and 98.3% (inactive) in test [13]. For the same compound, the Her2 level in test [2] is 102% (inactive). Further, the differential viability (reversal) in test [6] (H69AR cells + 2 uM doxorubicin) is -5.7% (inactive). Moreover, the inhibition in test [7] is -4.93% (inactive); in test [8], -2.83% (inactive); in test [14], 3.71% (inactive). The figures for the growth inhibition in [9] and in [10] were -9.38% (inactive) and -14.3% (inactive), respectively. The viability increase in test [11] was -1.9% (inactive). The RAM network inhibition in test [15] was 8.74% (inactive).

With `Cc1cccc(C)c1OCc1nnc(SCC(=O)Nc2ccccc2F)o1`, the viability is 95.5% in test [1]; 95.5% (inactive) in test [3]; 108% (inactive) in test [4]; 83% (inactive) in test [5]; 90.2% in test [6] (setting [16]); 83% in [6] (setting [17]). The viability was 98.8% (inactive) in [12] and 98.1% (inactive) in test [13]. In [2], the Her2 level was 101% (inactive). Moreover, in [6] (H69AR cells + 2 uM doxorubicin), the differential viability (reversal) is -7.2% (inactive). In addition, the inhibition in test [7] was -5.2% (inactive); in [8] it was -5.17% (inactive); in [14] it was 3.38% (inactive). For the same compound, the growth inhibition in [9] was -12.4% (inactive); in test [10], -9.96% (inactive). Moreover, the viability increase in test [11] is -1.03% (inactive). Also, the RAM network inhibition in test [15] was 3.85% (inactive).

On to `Cc1cccc(-n2ncc3c(NCCCn4ccnc4)ncnc32)c1`, for which the viability is 91.5% in test [1]; 91.5% (inactive) in test [3]; 111% (inactive) in test [4]; 88.6% (inactive) in [5]; 84.9% in test [6] (setting [16]); 88.6% in [6] (setting [17]). In addition, the viability in test [12] was 92.9% (inactive); in test [13], 99.5% (inactive). Further, the Her2 level in test [2] is 93.5% (inactive). Also, the differential viability (reversal) in test [6] (H69AR cells + 2 uM doxorubicin) is 3.66% (inactive). Further, the inhibition in test [7] is 2.13% (inactive); in test [8], -3.67% (inactive); in [14] it was 1.1% (inactive). Moreover, the growth inhibition was -2.31% (inactive) in test [9] and -0.87% (inactive) in test [10]. Besides, the viability increase in [11] was -0.65% (inactive). In addition, the RAM network inhibition in test [15] was -0.32% (inactive).

In the case of `Cc1ccc(NC(=O)CN(c2ccc3c(c2)OCO3)S(=O)(=O)c2c(C)n[nH]c2C)cc1`, the viability in [1] was 92%; in test [3] it was 92% (inactive); in test [4], 85.1% (inactive); in [5], 93.1% (inactive); in test [6] (setting [16]), 91.5%; in [6] (setting [17]) it was 93.1%. Also, the viability in test [12] was 95.7% (inactive); in test [13], 96.9% (inactive). For the same compound, the Her2 level in test [2] is 83% (inactive). Moreover, the differential viability (reversal) in test [6] (H69AR cells + 2 uM doxorubicin) was 1.52% (inactive). Further, the inhibition in test [7] was -5.73% (inactive); in test [8], 2.33% (inactive); in test [14], 3.25% (inactive). Moreover, the growth inhibition is -13.4% (inactive) in test [9] and -19.2% (inactive) in test [10]. Also, the viability increase in test [11] is 2.09% (inactive). For the same compound, the RAM network inhibition in test [15] was 5.15% (inactive).
